Screening results from PubChem BioAssay.
Only some compounds are listed: those with a hit (about 10% of all), similar ones and a draw of the others.
HEK293 tox = HEK 293 cell cytotoxicity. HEK 293 viability, ATP luminescence (CellTiter-Glo), 48-72 h. Potency, µM (doses to about 115 µM), for the others: top-dose activity change, negative = cytotoxicity, usual class: inhibitors. hit rate 6.6% among 94,000. AID 1345083; also: nearly all actives have a fitted effect of over 60% in size
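Cytotoxicity was scored by loss of ATP-coupled luminescence (CellTiter-Glo) in HEK 293 cells. Compound treatment ran 48 or 72 hr at 37 degree Celsius, 5% CO2, 95% humidity.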
3T3 cytotox = NIH 3T3 cell cytotoxicity. hit rate 4.3% among 94,000. NIH 3T3 viability, CellTiter-Glo ATP luminescence, 48-72 h. Potency, µM (highest dose often 96.7 µM), for inactives: at the highest dose activity change, negative = cytotoxicity, most hits filed as inhibitors; also: nearly all actives have a fitted effect of over 55% in size
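Cytotoxicity was measured by CellTiter-Glo ATP luminescence after 48 or 72 h compound exposure at 37 °C. Mouse NIH 3T3 fibroblasts were seeded at 400 cells/well and dosed by 23 nL pin transfer.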
GPT2 inhibitor = blocks human glutamate pyruvate transaminase 2. Q8TD30. Recombinant GPT2, coupled pyruvate oxidase/HRP Amplex Red fluorescence. Potency, µM (top dose mostly 57.7 µM), for inactives: at the highest dose activity change, negative = inhibition, hits mostly inhibitors. hit rate 0.25% among 100,000; also: nearly all actives have a fitted effect of over 60% in size
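GPT2 10ng/uL, a-KG 250uM, L-Ala 2mM, HEPES pH7.5 + 0.0001% Tween; 30 min RT. Then Amplex mix (PO/HRP/ThPP), 30 min RT dark, fluorescence. AOA 50uM used as positive control.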
Luciferase inh = Photinus pyralis luciferase inhibition; P08659; purified P. pyralis luciferase, luminescence, biochemical; Potency, µM (highest dose often 115 µM), actives largely listed as inhibitors; hit rate 2.5% among 76,000; AID 1347043; also: nearly all actives have a fitted effect of over 65% in size
Target sequence (P08659 whole entry, looked up): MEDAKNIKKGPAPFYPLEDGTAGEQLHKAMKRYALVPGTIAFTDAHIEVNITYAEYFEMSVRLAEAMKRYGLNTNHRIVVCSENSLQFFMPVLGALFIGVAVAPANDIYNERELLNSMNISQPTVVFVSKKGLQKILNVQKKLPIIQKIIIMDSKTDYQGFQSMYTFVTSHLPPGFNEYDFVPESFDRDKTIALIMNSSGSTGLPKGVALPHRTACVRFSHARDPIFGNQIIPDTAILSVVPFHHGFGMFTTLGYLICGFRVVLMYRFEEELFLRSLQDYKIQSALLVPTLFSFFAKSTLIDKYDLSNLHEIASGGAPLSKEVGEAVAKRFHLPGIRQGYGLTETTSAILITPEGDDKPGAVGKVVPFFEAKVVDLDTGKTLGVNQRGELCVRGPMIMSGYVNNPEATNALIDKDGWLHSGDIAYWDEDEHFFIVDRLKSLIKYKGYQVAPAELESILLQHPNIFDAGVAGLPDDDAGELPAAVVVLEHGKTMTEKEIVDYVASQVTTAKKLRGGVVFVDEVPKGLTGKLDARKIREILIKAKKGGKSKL
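Purified 10nM P. pyralis luciferase with 10uM D-luciferin and 10uM ATP in 50mM Tris acetate pH 7.5, 10mM Mg acetate, 0.01% Tween-20, 0.05% BSA. qHTS titration; luminescence read by CCD imager.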
hNpr1 antagonist = human Npr1 receptor antagonism; HEK293 hNpr1 GloSensor cGMP, ANP-stimulated luminescence; P16066; Potency, µM (top dose mostly 46.3 µM), inactives show top-dose activity change, negative = inhibition, most hits filed as inhibitors; hit rate 1.6% among 76,000; AID 1347048; calls by dose curve; also: nearly all actives have a fitted effect of over 60% in size
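Compound pre-incubated 30 min at room temperature on GloSensor-loaded HEK293 cells stably carrying hNpr1 and the pGS-40F cGMP biosensor. Stimulation uses hNppA at 0.1 nM final; luminescence is taken at baseline and 20 min post-agonist.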
* hit, by the source's call; [ ] = another dose, or the depositor's remark. Unless noted, calls follow the shape of the dose curve; as a rule, active = well fitted curve in the direction sought with a large enough effect; inconclusive = small, poorly fitted or top-dose-only effect, or another doubt; inactive = no such curve, though single readings can be large; an effect the other way counts as inactive or inconclusive. % is scaled to controls: 0 for no effect and ±100 for the full control effect; potency is read from the fitted curve at half-maximal effect.

O=C(NC1CCCc2c1[nH]c1ccccc21)c1ccco1 (stereo unspecified) was read as HEK293 tox inconclusive, 3T3 cytotox inconclusive, GPT2 inhibitor inactive, Luciferase inh inactive and hNpr1 antagonist -5%.
For O=C1CCN(Cc2cccnc2)CCCC(C(=O)NCCC2=CCCCC2)CCN1 (stereo unspecified) the results were HEK293 tox -8%, 3T3 cytotox -4%, GPT2 inhibitor inactive, Luciferase inh inactive and hNpr1 antagonist -1%.
O=C(NC1CCCN(c2ccc3nnc(-c4ccccc4)n3n2)C1)C1CC1 (stereo unspecified) was read as HEK293 tox -14% and 3T3 cytotox -15%.
CC1=C[C@@H](CNC(=O)C2CC2)[C@H](C(C)C)C[C@H]1Cc1nnc(-c2ccccc2F)o1 was read as HEK293 tox 63µM*, 3T3 cytotox 100µM*, GPT2 inhibitor -9%[88.5 µM], Luciferase inh inactive and hNpr1 antagonist -27%[70.6 µM].
`O=C(NCc1cccc(Cl)c1)c1nc2sccn2c1-c1ccncc1` gave HEK293 tox inconclusive, 3T3 cytotox inconclusive and GPT2 inhibitor inactive.
`COc1ccc(CNC(=O)C[C@@H]2CCNC[C@@H]2Cc2cc(-c3ccc(OC)cc3)on2)cc1` gave HEK293 tox 40µM*, 3T3 cytotox inconclusive, GPT2 inhibitor -23%, Luciferase inh inactive and hNpr1 antagonist -13%.
`O=C(NC1CC1)[C@@H]1C[C@H](Oc2ccccc2)CN1C(=O)CCCc1c[nH]c2ccccc12` gave HEK293 tox inconclusive, 3T3 cytotox inconclusive and GPT2 inhibitor inactive.
Cc1nc2n(c1C(=O)Nc1cccc(Cl)c1C)CCC(Nc1ccc(F)cc1)C2 (stereo unspecified) was read as HEK293 tox 89µM*, 3T3 cytotox inconclusive, GPT2 inhibitor 1%[88.5 µM], Luciferase inh inactive and hNpr1 antagonist -1%[70.6 µM].
Screening COc1ccc(F)cc1-c1ccc(CN2CCC(N[S+](=O)([O-])c3ccc(C)cc3)C2)cc1 (stereo unspecified) returned HEK293 tox 32µM* and 3T3 cytotox 28µM*.
COc1ccc(-c2cc(N3CCC(NC(=O)Cc4ccccc4C)CC3)n[nH]2)cc1 was read as HEK293 tox inconclusive, 3T3 cytotox inconclusive, GPT2 inhibitor inactive, Luciferase inh inactive and hNpr1 antagonist -14%.
Cc1nc(N2CCCn3nc(CO)cc3C2)c(Cl)c(=O)[nH]1 was read as HEK293 tox 1%, 3T3 cytotox -3%, GPT2 inhibitor -3%, Luciferase inh inactive and hNpr1 antagonist 2%.
`CCc1nc2c(c(-c3ccc(O)cc3)n1)CN(C(=O)C1CCCC1)CC2` gave HEK293 tox 40µM*, 3T3 cytotox inconclusive and GPT2 inhibitor inactive.
O=c1[nH]c(C2CCCN(Cc3ccc(F)cc3)C2)nn1-c1ccc(Cl)cc1 (stereo unspecified) was read as HEK293 tox 45µM*, 3T3 cytotox 35µM*, GPT2 inhibitor inactive, Luciferase inh inactive and hNpr1 antagonist 12%.
For COc1ccc(CN2C(=O)CO[C@H](c3ccc(NS(=O)(=O)c4ccccc4)cc3)[C@H]2CO)cc1 the results were HEK293 tox -18%, 3T3 cytotox inconclusive, GPT2 inhibitor -3%, Luciferase inh inactive and hNpr1 antagonist -2%.
For CC(C)N1C(=O)C(CC(=O)N(C)Cc2cccnc2)=C2CCCCC21 (stereo unspecified) the results were HEK293 tox -1%, 3T3 cytotox 4%, GPT2 inhibitor 2%, Luciferase inh inactive and hNpr1 antagonist -11%.
O=C(c1ccco1)N1CCC(n2cc(-c3nc(-c4ccccc4)no3)nn2)C1 (stereo unspecified) was read as HEK293 tox inconclusive, 3T3 cytotox inconclusive, GPT2 inhibitor 1%, Luciferase inh 35µM* and hNpr1 antagonist -27%.
O=C(c1ccc(CC2CCN(C(=O)c3nccc4ccccc34)CC2)cc1)N1CCOCC1 was read as HEK293 tox inconclusive, 3T3 cytotox inconclusive, GPT2 inhibitor 4%, Luciferase inh inactive and hNpr1 antagonist -6%.
